The structures appear in SMILES notation. In all, about 310,000 compounds went through this assay and about 18,000 (5.8%) were called active. Not shown: some 22% with an inconclusive outcome. Calls come from the whole dose curve; as a rule, active = well fitted inhibition curve with a large enough effect; inconclusive = small, poorly fitted or top-dose-only effect, or another doubt; inactive = no such curve, though single readings can be large or run the other way. Shown is part of a subset that was picked to be rich in actives. A call without a number means that no potency is given here.
Potency is the fitted concentration of half-maximal effect.

A short description of the assay: Primary qHTS for delayed death inhibitors of the malarial parasite plastid, 48 hour incubation. Particulars: P. falciparum luciferase growth in erythrocytes; series mostly up to 28.7 µM. The method, boiled down: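 Luciferase-expressing parasites in RBCs, 2% Hct / 0.1% parasitemia final; RPMI 1640 + 0.5% Albumax; 37 C, 5% CO2, one generation; luminescence read-out, lower signal = inhibition.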
(In general: In qHTS, concentration-response curves come from the screen itself.)
For the molecule `COc1ccccc1Oc1ccc(N2CC(C(=O)OCC(=O)c3ccc(F)cc3)CC2=O)cc1` (configuration not stated), the Potency result is “inactive”.
Still for that read-out and setting: as for `O=S(=O)(Nc1ccc2nc(N3CCOCC3)sc2c1)c1ccccc1`, the entry is “inactive”; as for `Cc1nc(Cl)cc(N/N=C/c2ccccc2)n1`, “inactive”.
As for `CCOc1cc(NC(=O)c2ccccc2C(=O)O)c(OCC)cc1NC(=O)c1ccccc1F`, the Potency is 4.15 µM (active).
Still for that read-out and setting: then `Cc1cc(=O)oc2c(C)c(OCC(=O)N3CCN(Cc4ccc5c(c4)OCO5)CC3)ccc12`, with “inactive”; and `CCOCCn1c(C(C)C)nc2ccccc21`, with “inactive”.
On the same count and under the same terms, then `COc1cc(C(C(=O)NC2CCCC2)N(Cc2ccccc2)C(=O)c2snc(C(N)=O)c2N)ccc1O` (configuration not stated), with “inactive”; and `COC(=O)C(NC(=O)c1ccc(OC)cc1)(Nc1ncc(S(=O)(=O)c2ccc([N+](=O)[O-])cc2)s1)C(F)(F)F` (configuration not stated), with 8.28 µM (active); and `COc1ccc(-c2nnc(SC(C)C#N)o2)cc1` (configuration not stated), with “inactive”.
Turning to `CCC(C(=O)NCc1ccc(OC)cc1)n1nc(C)n2c(cc3occc32)c1=O` (configuration not stated), the Potency result is “inactive”.
Same read-out and setting: then `O=C(Nc1cccc(NC(=O)c2ccc(Br)cc2)c1)c1ccccc1`, with “inactive”.
Same read-out and setting: as for `Cc1ccccc1CN1C[C@@H]2C[C@@H](c3cn(C)nc3-c3ccccc3)N3CCC[C@@]23C1=O`, the figure is 6.57 µM (active).
On the same count and under the same terms, as for `Nc1nc(-c2ccccc2)cc(-c2ccccc2)n1`, the entry is “inactive”; as for `C#CCOCCOCCOCCNc1nc(N2CCN(C(=O)[C@H](C(C)C)n3cc(CCO)nn3)CC2)nc(N2CCN(C(=O)[C@H]([C@@H](C)CC)n3cc(CCCN=C(N)N)nn3)CC2)n1`, “inactive”; as for `O=C(Nc1cccc(Cl)c1N1CCOCC1)c1cccnc1`, “inactive”.
For the molecule `COc1cc(/C=C/C(=O)N2c3ccccc3Sc3ccc(C(F)(F)F)cc32)cc(OC)c1OC`, the Potency result is “inactive”.
Still for that read-out and setting: as for `Cc1ccc(CN2CCN(Cc3cn(C)nc3-c3ccccc3)CC2CCO)o1` (configuration not stated), the entry is “inactive”; as for `Cc1ccc(-c2nn(-c3ccccc3)cc2C(=O)NC2CCC(O)CC2)cc1` (configuration not stated), “inactive”.
Same read-out and setting: then `CC1=C(C(N)=O)C(c2ccc(F)cc2)n2nc(CCCO)nc2N1` (configuration not stated), with “inactive”; and `CC(=O)c1ccc(NC(=O)Cn2c(=O)oc3ccccc32)cc1`, with “inactive”; and `C#CCOCCOCCOCCNc1nc(N2CCN(C(=O)[C@H](C(C)C)n3cc(CCO)nn3)CC2)nc(N2CCN(C(=O)[C@H](C(C)C)n3cc(CCO)nn3)CC2)n1`, with “inactive”.
For the molecule `O=[N+]([O-])C(=c1ccc2c(c1)N1C3=C(CCCC3)CC3CCCCC31N=2)[N+](=O)[O-]` (configuration not stated), the Potency is 2.94 µM (active).
For `C=CCNC(=O)c1csc(-c2ccccc2)n1`, the Potency entry was “inactive”.
On the same count and under the same terms, then `Clc1ccc2nc3c(c(-c4ccccc4)c2c1)CNCC3`, with 13.1 µM (active).
For the molecule `O=C(Cc1ccsc1)N1CCN(S(=O)(=O)c2cc(C(F)(F)F)cc(C(F)(F)F)c2)CC1`, the Potency entry was “inactive”.
The same measure, in the same setting: then `CCOC(=O)c1[nH]cnc1C(=O)Nc1ccccc1C`, with “inactive”.
Still for that read-out and setting: as for `COCCn1c(SCC(=O)Nc2nc(C)cs2)nnc1C(C)C`, the entry is “inactive”.
On the same count and under the same terms, as for `COc1ccc(S(=O)(=O)NCc2ccc(C(=O)N(C)Cc3ccco3)cc2)cc1`, the entry is “inactive”.
Turning to `Cc1ccc(CSc2nsc(C)c2C#N)cc1`, the Potency result is “inactive”.
In the case of `O=C(Nc1ccc(NC(=O)c2ccc3c(c2)OCO3)cc1)c1cccc(Cl)c1`, the Potency entry is “inactive”.
Turning to `O=C(CN(C(=O)c1nsc(Cl)c1Cl)c1cccc(F)c1)NC1CCCC1`, the Potency result was “inactive”.
Consider `O=C(Oc1ccc2c(c1)CCC2)N1CCOCC1`, for which the Potency result is “inactive”.
As to `O=C(COC(=O)CNC(=O)C1CCCCC1)Nc1cccc(F)c1`, the Potency result was “inactive”.
As to `CCOC(=O)N1CCN(C(=O)c2ccc3c(c2)N(Cc2ccc(C)cc2)CCS3)CC1`, the Potency was 13.1 µM (active).
Same read-out and setting: as for `CCN1CCN(c2ccc([N+](=O)[O-])cc2C(=O)c2ccc(Cl)cc2)CC1`, the entry is “inactive”; as for `COc1cc(NC(=O)N2CCOCC2)cc(OC)c1`, “inactive”; as for `Cc1c(S(=O)(=O)NC(C)c2ccccc2)c(=O)n(C)c(=O)n1C` (configuration not stated), “inactive”.
Consider `COCCNC(=O)c1ccc2nc(Cc3ccc(OC)c(OC)c3)oc2c1`, for which the Potency result is “inactive”.
Still for that read-out and setting: as for `Cc1ccc(CC2C(=O)N(c3ccc(F)cc3)C(=O)C2C)cc1` (configuration not stated), the entry is “inactive”.
The same measure, in the same setting: as for `Cc1cccc(C)c1NC(=S)N1CCCCCC1`, the entry is “inactive”; as for `CCCC1(C(=O)OC)NC(c2ccco2)C2C(=O)N(C)C(=O)C21` (configuration not stated), “inactive”; as for `CN(CC(=O)NCc1cccnc1)S(=O)(=O)c1cc(Cl)ccc1Cl`, “inactive”.
The same measure, in the same setting: then `CCOc1ccc(S(=O)(=O)N2CCCC(C(=O)N3CCC(C(N)=O)CC3)C2)cc1Cl` (configuration not stated), with “inactive”.
Turning to `Cc1ccc(S(=O)(=O)N2CCOCC2)cc1C(=O)NC(=S)N(Cc1ccccc1)C(C)C`, the Potency result is “inactive”.
Take `CC(=O)NC(CC(=O)Nc1nc(-c2ccccc2)c(C(C)=O)s1)c1ccccc1` (configuration not stated): the Potency result is “inactive”.
On the same count and under the same terms, as for `CCOC(=O)CNC(=O)N1c2ccccc2Sc2ccccc21`, the entry is “inactive”; as for `O=C(Cn1nnc(-c2ccc3c(c2)OCO3)n1)NCc1ccco1`, “inactive”; as for `CCC(=O)Nc1cccc(NC(=O)CSc2nnnn2C2CCCC2)c1`, “inactive”.
Still for that read-out and setting: as for `Cc1cccc(OP(=O)(Oc2cccc(C)c2)OC(c2ccccc2)C(F)(F)F)c1` (configuration not stated), the figure is 10.4 µM (active); as for `O=C(CCC1CCCN(C(=O)c2ccc(F)c(F)c2)C1)N1CCN(c2ccccn2)CC1` (configuration not stated), “inactive”; as for `COc1ccc(CN(C)C(=O)Cc2ccsc2)c(OC)c1OC`, 13.1 µM (active).
Same read-out and setting: as for `CCCn1c(N)c(C(=O)CSc2nnc(-c3cccnc3)n2-c2ccc(C)cc2C)c(=O)[nH]c1=O`, the figure is 9.28 µM (active); as for `Cc1ccccc1NC(=O)c1cc(S(=O)(=O)Nc2cccc(C(=O)O)c2)ccc1Cl`, “inactive”; as for `CC(NS(=O)(=O)c1ccc(OCC(=O)N2CCCC2)cc1)c1ccccc1` (configuration not stated), “inactive”.
With `CCCOc1ccc(NC(=O)C2CCCNC2=O)cc1` (configuration not stated), the Potency entry is “inactive”.
On to `COc1ccc(OCCCCN2CCC(C)CC2)cc1`, for which the activity change, negative = inhibition is -11.4% [at 0.00184 µM] (inactive).
`CCOc1cc(NC(=O)Nc2ccccc2)c(OCC)cc1NC(=O)CC`: the Potency entry is “inactive”.
`O=c1c2c(nc3cc(-c4cccc(Cl)c4)[nH]n13)CCCC2`: the Potency entry was “inactive”.
With `CCn1c(SCC(=O)NC2CC2)nnc1-c1ccccc1OC`, the Potency entry is “inactive”.
On the same count and under the same terms, as for `C/C(CC(=O)Nc1ccc(N(C)C)cc1)=N\NC(=O)c1ccccc1F`, the entry is “inactive”.
The same measure, in the same setting: then `CC(=O)Nc1ccc(NC(=O)CC2CCCC2)cc1`, with “inactive”; and `Cc1ccc(NC(=O)OCCNC(=O)c2ccncc2)cc1`, with “inactive”; and `Nc1ccc(Nc2cc(O)c3ncccc3c2)cc1`, with 10.4 µM (active).
For the molecule `Cc1ccccc1OCC(=O)Nc1ccc2c(c1)ncn2C`, the Potency entry was “inactive”.
Still for that read-out and setting: then `Cc1ccc(S(=O)(=O)Nc2nc(C)cc(N/N=C/c3ccc(O)cc3)n2)cc1`, with “inactive”; and `C#CCOCCOCCOCCNc1nc(N2CCN(C(=O)[C@H](CCC(=O)O)n3cc(C(N)CO)nn3)CC2)nc(N2CCN(C(=O)[C@H](CCCCN)n3cc(C(N)[C@H](C)CC)nn3)CC2)n1` (some centres not stated), with “inactive”; and `Cc1cc(N/N=C\c2ccc(Br)cc2)nc(-n2nc(C)cc2C)n1`, with 1.04 µM (active).
Regarding `Cc1ccc(NC(=O)c2nc[nH]c2C(=O)N[C@@H](CCCCNC(=O)OC(C)(C)C)C(=O)OC(C)(C)C)cc1`, the Potency is 13.1 µM (active).
Still for that read-out and setting: as for `O=C(NCc1cccc(Cl)c1)C1CCC(=O)N(C2CC2)C1` (configuration not stated), the entry is “inactive”.
Still for that read-out and setting: as for `O=C(c1cc2ccccc2o1)N1CCN(S(=O)(=O)c2ccc(Cl)s2)CC1`, the figure is 11.7 µM (active).
For `O=c1c2cc3c(=O)n(CC4CCCO4)c(=O)c3cc2c(=O)n1CC1CCCO1` (configuration not stated), the Potency entry was “inactive”.
Same read-out and setting: as for `Cc1ccc2nc(-c3ccc(NC(=O)c4cccnc4)cc3)oc2c1`, the figure is 9.28 µM (active).

These data come from PubChem BioAssay AID504832 (National Center for Advancing Translational Sciences (NCATS), 2011).
